High-throughput results as filed in PubChem BioAssay.
RmlCD inh mix – RmlC and RmlD coupled enzyme inhibitors, primary screen, biochemical, 384-well, compound mixtures, retest. RmlC/RmlD coupled enzyme inhibition, 384-well mixture HTS. inhibition, % at 5.5 µM. AID 1532, 2009. actives 0.39% (n = 110,000); in the data active = inhibition above about 30%, passing the limit was not always enough
YopH inh – YopH tyrosine phosphatase inhibitors, primary screen, biochemical, fluorescence Ex485/Em525; inhibition, % (test concentration not listed); actives 0.16% (n = 140,000); YopH tyrosine phosphatase [Yersinia enterocolitica]; in the data active = inhibition above about 50%
RmlCD fluor art – counter-screen for RmlC/RmlD inhibitors: fluorescence artifact, dose response, artefact control, biochemical; RmlC/RmlD assay fluorescence artifact counter-screen; AID 1696, 2009; actives 96% (n = 360); calls only; shares compounds with RmlCD inh mix; call rule not given here;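 note: compound alone with no enzyme and no substrates present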
Large screens that a line does not name were inactive (follow-up assays come after a bar, where shown). Compounds with a hit are over-represented: about 0.44% of the library has one in this group of screens.

Cc1nc2c(sc3nc4c(cc32)COC(C)(C)C4)c(=O)o1	RmlCD inh mix 42 | RmlCD fluor art active
Cn1c(C(=O)NCc2ccccn2)cc2c(=O)n3ccccc3nc21	RmlCD inh mix 96 | RmlCD fluor art active
COc1ccc(C[C@H](C)NC[C@@H](O)c2ccc(O)c(NC=O)c2)cc1	none (no result: YopH inh)
N/C(=N\S(=O)(=O)c1ccc(Cl)s1)c1ccccc1	none
CC1=CC2=NC(=O)CC(C)(C(=O)N(CC(=O)NC(C)(C)C)C3CCCC3)N2C=C1 (centres undefined)	none
CCOC(=O)c1sc2nc(N3CCOCC3)c3c(c2c1N)CCCC3	none
N#Cc1ccccc1NC(=O)Nc1ccc(Cl)cc1	RmlCD inh mix 40 | RmlCD fluor art active
COC(=O)N(NC(=O)C(O)(CCC(C)C)CCC(C)C)c1ccccc1	YopH inh 70 (no result: RmlCD inh mix)
Cc1nc2c(sc3nc4c(cc32)COC(C)(C)C4)c(=O)n1Cc1ccccc1	none
COC(=O)N(NC(=O)C(O)(c1ccccc1)c1ccccc1)c1ccccc1	none (no result: RmlCD inh mix)
Cc1ccc(NC(=O)Nc2ccccc2C#N)c(Cl)c1	none
Cc1ccccc1-n1c(SCC(=O)NCc2cccs2)nc2ccccc2c1=O	none (no result: RmlCD inh mix)
COC1=C(Nc2ccc(C)cc2)C(=O)c2ccccc2C1=O	none (no result: RmlCD inh mix)
COc1ccc2oc(=O)c(C(=O)n3ccc(C)n3)cc2c1	RmlCD inh mix 111 | RmlCD fluor art active
Cc1cc(NCCCN(C)C)n2nc(-c3cccs3)cc2n1	none
Cc1ccc(S(=O)(=O)NC(C(=O)Oc2ccc3ccc(=O)oc3c2)c2ccccc2)cc1 (centres undefined)	none (no result: RmlCD inh mix)
COc1cc2[nH]c(=O)n(CCC(=O)N3CC=C(c4ccccc4)CC3)c(=O)c2cc1OC	none
CCN(CC)c1ccc2cc(-c3nc4ccccc4[nH]3)c(=O)oc2c1	RmlCD inh mix 30 | RmlCD fluor art active
Cc1cc(C)c2c(n1)nn1c(NCCCN(C)C)cc(C)nc21	RmlCD inh mix 86 | RmlCD fluor art active
CC1(C)CC(CC(=O)O)(c2ccccc2)CCO1 (centres undefined)	none
CC1CCCN(S(=O)(=O)c2ccc(S(=O)(=O)N3CCC4(CC3)OCCO4)cc2)C1 (centres undefined)	none (no result: RmlCD inh mix)
Cc1nc2ccccc2cc1C(=O)O	none
COc1ccc(N/C=C(\C#N)c2nc3ccccc3n2C)c(OC)c1	none
Cc1nc(SCC(=O)CC(=O)OC(C)C)c(C#N)c(C)c1C	none
CC1(C)CC(=O)C=C(Nc2cccc(O)c2)C1	none
O=C(NCCCN1CCOCC1)c1cc2cc(Cl)cc(Cl)c2oc1=O	none (no result: RmlCD inh mix)
COc1cc2[nH]c(=O)n(CCCC(=O)N3CC=C(c4ccccc4)CC3)c(=O)c2cc1OC	RmlCD inh mix 52 | RmlCD fluor art inactive
O=C1NC2(CCCC2)N=C1c1ccc(Cl)cc1	none
COc1ccc(-c2nc(O)c3cnccn23)cc1	none (no result: RmlCD inh mix)
Cc1c2ccccc2nc2c(F)c(N(C)C)c(F)c(F)c12	none (no result: RmlCD inh mix)
CC1(C)CCC23CC[C@]4(C)C(OC2=O)(C3C1)[C@H]1O[C@H]1C1[C@@]2(C)CC[C@@H](O)C(C)(C)C2CC[C@]14C (some centres undefined)	none (no result: YopH inh)
Cc1ccc(S(=O)(=O)N[C@H](C(=O)Oc2ccc3c(C(F)(F)F)cc(=O)oc3c2)c2ccccc2)cc1	RmlCD inh mix 101 | RmlCD fluor art active
COc1ccccc1NC1=C(N2CCCCC2)C(=O)c2ccccc2C1=O	YopH inh 90 (no result: RmlCD inh mix)
N#Cc1ccccc1NC(=O)Nc1cccc(Cl)c1	RmlCD inh mix 44 | RmlCD fluor art active
CCn1c2ccccc2c2nnc(SCC(=O)Nc3ncccn3)nc21	none
CCOC(=O)/C(C#N)=C1\CCCN1CC(N)=S	none (no result: RmlCD inh mix)
Fc1ccc(NC(=S)NCc2cccs2)cc1	none (no result: RmlCD inh mix)
Cc1nc(NCCc2ccccc2)c(C#N)c(C)c1[N+](=O)[O-]	none (no result: RmlCD inh mix)
COc1ccc(C(=O)/C=C/c2ccc(O)cc2)cc1	none (no result: YopH inh)
CCCCc1cc(=O)oc2c(CN(C)C)c(O)ccc12	RmlCD inh mix 72 | RmlCD fluor art active
Cc1ccn(C(=O)c2cc3cc(Cl)ccc3oc2=O)n1	none
COCCNC(=O)c1c(N)n(CCCn2ccnc2)c2nc3ccccc3nc12	RmlCD inh mix 124
CCOC(=O)C1CCCN(C(=S)Nc2cccc(Cl)c2)C1 (centres undefined)	none (no result: RmlCD inh mix)
Cn1c(SCCS(=O)(=O)c2ccc(Cl)cc2)nnc1-c1ccccc1	none
Cc1nc2sc(C(c3cccs3)N3CCN(c4ccccc4)CC3)c(O)n2n1 (centres undefined)	none
C/C(=N\n1nnnc1Nc1ccccc1)c1ccc(N)cc1	none
O=C(Nc1ccccc1N1CCOCC1)C1CCN(S(=O)(=O)c2ccccc2F)CC1	none (no result: RmlCD inh mix)
CCN(CC)S(=O)(=O)c1ccc2[nH]c(=O)[nH]c2c1	none
CCCCc1cc(=O)oc2c(CN(CC)CC)c(O)c(Cl)cc12	RmlCD inh mix 85 | RmlCD fluor art active
CCC(=O)Oc1ccc2oc(=O)cc(C)c2c1	none (no result: RmlCD inh mix)
O=C(NCC1CCCO1)c1ccc(CS(=O)(=O)Cc2ccc(F)cc2)o1 (centres undefined)	none
Nc1nnnn1/N=C/c1cccc(O)c1	none (no result: RmlCD inh mix)
Cc1ccc(-n2c(=O)c(C#N)cc3c(=O)n4cccc(C)c4nc32)cc1	none
O=c1cccc2n1Cc1cc3ccccc3nc1-2	RmlCD inh mix 55 | RmlCD fluor art active
O=C(c1ccco1)N1CCN(CC2CC3C=CC2C3)CC1 (centres undefined)	none
CC(=O)Oc1ccc2c(=O)c(-c3ccccc3)c(C)oc2c1	RmlCD inh mix 80 (no result: YopH inh) | RmlCD fluor art active
COc1cccc(OC)c1C(=O)Nc1ccccc1N1CCCC1	none
CN(C)Cc1c(O)ccc2c3c(c(=O)oc12)CCCCC3	RmlCD inh mix 117 | RmlCD fluor art active
CCOC(=O)c1c(N)n(CCCOC(=O)c2ccco2)c2nc3ccccc3nc12	RmlCD inh mix 34 | RmlCD fluor art active
CN(C(=O)c1cccnc1)c1nnc(-c2cnccn2)s1	none
CCOC(=O)c1c(=O)n(O)c2ccc(OC)cc2[n+]1[O-]	none
CN(C(=O)c1cccnc1)c1nnc(-c2ccccn2)s1	RmlCD inh mix 42 | RmlCD fluor art active
COCCCn1c(N)c(C(=O)OCCOC)c2nc3ccccc3nc21	YopH inh 51
CCCCc1cc(=O)oc2c(CN3CCCC3)c(O)c(Cl)cc12	RmlCD inh mix 124 | RmlCD fluor art active
O=C(/C=C/c1ccc(O)cc1)c1ccc(NC2=C(N3CCCCC3)C(=O)c3ccccc3C2=O)cc1	YopH inh 93
COC(=O)c1cc(-c2c(C)oc3cc(OC(C)C)ccc3c2=O)c(C)o1	none
O=c1oc2c(CN3CCOCC3)c(O)c(Cl)cc2c2c1CCCC2	none
O=C(Nc1cccc(Cl)c1)Nc1cccc(Cl)c1	none
CCOc1ccc(OCCCCNCCN)cc1	none (no result: RmlCD inh mix)
O=C1C(N2CCOCC2)=C(n2nnc3ccccc32)C(=O)c2ccccc21	YopH inh 69
CCn1c(SCC(=O)N2CCN(c3ccc(F)cc3)CC2)nnc1-c1ccncc1	none
COc1cccc(-c2nc(CS(=O)CC(=O)NCc3ccccc3Cl)c(C)o2)c1 (centres undefined)	none
CN(C1=C(N2CCCCC2)C(=O)c2ccccc2C1=O)c1ccccc1	none
